Screening data (PubChem BioAssay)
Shown are actives, neighbours in structure and some others; about 12% of the full set was active somewhere.
Arbovirus anti = blocks arbovirus infection; arbovirus infection cell-based antiviral screen; inhibition, % at 10 µM; 200,000 compounds, 0.37% hits; in the data active = inhibition above about 30%
Lmaj promast = inhibitors of Leishmania major promastigote growth. Leishmania major promastigotes, resazurin fluorescence viability. inhibition, % at 10 µM. 200,000 compounds, 9% hits. AID 1063; in the data active = inhibition above about 50%;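 note: promastigotes grown with compound for 44 hours at 28 °C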
CHOP inh = inhibitors of CHOP induction in ER stress response; AID 2732; inhibition, % at 10 µM; 220,000 compounds, 3.8% hits; CHO-K1 CHOP-promoter luciferase, tunicamycin-induced, 15-18 h;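 active = compounds that reduced the stress-induced luciferase reporter signal by more than about 70% of percent inhibition, limit read from the data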
WT yeast gro inh = growth inhibition of WT yeast, mitochondrial fusion screen; mitochondrial fusion phenotypic screen, WT strain; 190,000 compounds, 2.1% hits; inhibition, % at 10 µM; AID 1362; in the data active = inhibition above about 58%; tested in S. cerevisiae
Hits are given with their value; – = inactive; · = not tested or not shown.

SMILES	Arbovirus anti	Lmaj promast	CHOP inh	WT yeast gro inh
CCOc1ccc(C(=O)NC(Cc2ccccc2)C(=O)OC)cc1 (stereo not drawn)	–	–	–	–
COc1ccc2nc(C)cc(Sc3nc4ccccc4s3)c2c1	·	·	–	·
CN1CCN(CC(O)COCCOc2ccc(Br)cc2)CC1 (stereo not drawn)	–	–	–	–
COc1ccc(/C=C/c2ccc(=O)n(Cc3ccccc3)n2)cc1	–	–	–	–
O=C(/C=C/c1ccc(Br)o1)NC(c1ccccc1)c1ccccc1	–	–	–	63
CN=C(Nc1ccc(C)c(C)c1)SC1CC(=O)N(c2ccc(OC)cc2)C1=O (stereo not drawn)	–	74	–	–
Cc1ccc(-c2csc3ncnc(Nc4ccc(N5CCOCC5)cc4)c23)cc1	–	–	–	64.0
CCc1ccc(N=c2c([N+](=O)[O-])nn(-c3ccccc3)n2O)cc1	–	88	–	–
O=C(CSCCNS(=O)(=O)c1ccccc1)Nc1ccccc1	–	–	74	–
c1ccc(C2CCCN(Cc3nc(CC4CC4)no3)CC2)cc1 (stereo not drawn)	–	–	–	–
CCCCNC(=O)/C(=C\c1ccc([N+](=O)[O-])o1)NC(=O)c1ccccc1	–	67.2	–	–
CC(=O)c1ccc(-n2nnnc2SCC(=O)Nc2cccc(NC(=O)c3ccco3)c2)cc1	–	–	–	73
Cc1ccc(C)c(N2CCN(c3nnnn3-c3ccccc3)CC2)c1	–	63	–	–
O=C(Nc1ccccc1N1CCCC1)c1cc(Cl)ccc1Cl	–	–	–	–
CCOc1ccc(C2=NNC(c3cccs3)=Nc3ccc(OCC)cc32)cc1	–	–	–	–
Cc1ccc(Cl)cc1-n1ncc2c(NNC(=O)c3ccco3)ncnc21	–	–	–	–
COc1cc(C2C3=C(CCCC3=O)Nc3[nH]n(-c4ccccc4)c(=O)c32)ccc1OC(C)=O (stereo not drawn)	–	–	–	–
COc1cc(C#N)c(NC(=S)N2CCOCC2)cc1OC	–	–	–	–
CCn1c(=O)n(CC)c2cc(S(=O)(=O)NCCOc3ccccc3)c(C)cc21	–	99	–	–
CCNC(=O)/C=C1\NC(C)(C)Cc2c1ccc1ccccc21	–	100	–	–
CCOc1ccc(N(CC(=O)NCC2CCCO2)S(=O)(=O)c2ccc(Cl)cc2)cc1 (stereo not drawn)	–	70.2	–	–
CCOC(=O)CN1C(=O)S/C(=C/c2cc(C)n(C)c2C)C1=O	·	–	·	·
CCn1c(N)c(C(=O)NCc2cccnc2)sc1=S	–	–	–	–
CCCNS(=O)(=O)c1ccc(CCC(=O)N2CCN(c3ccc(F)cc3)CC2)cc1	–	56.8	–	–
CCn1c(=O)n(CC)c2cc(S(=O)(=O)Nc3c(C)cccc3C)ccc21	–	98	–	–
SMILES	Arbovirus anti	Lmaj promast	CHOP inh	WT yeast gro inh
Cc1ccc(NC(=O)c2cccc(OC(F)F)c2)c(OC(F)F)c1	–	–	–	–
COC(=O)c1c(NC(=O)CC2Nc3ccccc3NC2=O)sc(C)c1C (stereo not drawn)	–	–	–	–
O=C(Oc1ccccc1/C=C\C(=O)c1cc2ccccc2o1)c1cccc(F)c1	–	79	–	–
CNC(=S)N1N=C(c2ccc(OC)cc2)CC1c1ccc(Cl)cc1Cl (stereo not drawn)	–	99.9	–	–
Cc1ccccc1-n1c(SCc2csc(Nc3ccccc3)n2)nnc1-c1cccnc1	–	64.7	–	–
CCOC(=O)C1CCCN(C(=O)c2cnn3c(C(F)F)cc(-c4ccc(C)cc4)nc23)C1 (stereo not drawn)	–	98	–	–
COCCCn1c(SCc2cccc(C(F)(F)F)c2)nc2cc(OC)c(OC)cc2c1=N	–	–	–	–
CC(C)(C)C1CCC2(CC1)C(C#N)=C(SCC(=O)NC1CCCCC1)NC(=O)C2C#N (stereo not drawn)	–	–	81	–
Cc1cc(C)c2c3c(sc2n1)C(=O)N(c1ccccc1)CC(=O)N3	·	·	–	·
O=C1C(NS(=O)(=O)c2ccc(Cl)cc2)=C(N2CCCCC2)C(=O)c2ccccc21	–	89	–	–
CCCCn1c(=NC(=O)c2ccc3c(c2)OCO3)c(C#N)cc2c(=O)n3cccc(C)c3nc21	–	86.2	–	–
CC(C)N(C(=O)CSc1nnc(CSc2ncccn2)n1C)C(C)C	–	–	–	–
Cc1ccc(C(O)(C(=O)NN(C(=O)c2ccccc2)c2ccccc2)c2ccc(C)cc2)cc1	–	–	–	–
CCOC(=O)c1cc(C#N)c(N2CCN(C)CC2)nc1-c1ccccc1	–	89	–	–
O=C1C2C(c3ccccc3)CC=CC2[C@H](c2cccc([N+](=O)[O-])c2)N1Cc1ccccc1 (stereo partly drawn)	·	·	–	·
Cc1cc(Br)ccc1OCCn1ccnc1	–	72	–	–
CC1CCN(CCc2nc3cc(NS(=O)(=O)c4ccc(F)cc4)ccc3n2C)CC1	–	99	–	–
O=C(O)CC1NC(=O)N(C2CCCCC2)C1=O (stereo not drawn)	–	–	–	–
CCOC(=O)Cn1nc(C)c(NC(=O)COc2ccc(C)c(C)c2)c1C	·	·	–	·
N=C1S/C(=C\c2ccccc2F)C(=O)N1c1ccc(F)cc1	–	–	–	–
CCNC(=O)c1ccccc1SCc1ccccc1	–	–	–	–
Cc1ccccc1CN1CCSc2sccc2C1=O	–	–	–	–
CC(/C=C/C=C/c1ccccc1)=N/NC(=O)CNc1ccc(C)cc1	–	–	82.1	–
COc1ccc(-n2cc(CNCC3CCOCC3)c(-c3cccc(F)c3)n2)cc1	–	86.8	–	–
CC1=C(C(=O)Nc2ccccc2)C(c2ccncc2)n2nnnc2N1 (stereo not drawn)	–	56.8	–	–
SMILES	Arbovirus anti	Lmaj promast	CHOP inh	WT yeast gro inh
Cc1nc2ccccc2c2c1C(=O)NC2=O	·	·	–	·
COCCN(C(=S)Nc1c(C)cccc1C)C(C)c1ccco1 (stereo not drawn)	·	·	–	·
Cc1cccc(OCc2n[nH]c(=S)n2Cc2ccccc2)c1	–	–	–	65
CN(C)S(=O)(=O)c1ccc(N2CCCC2)c(C(=O)Nc2nc3c(ccc4ccccc43)s2)c1	–	97	–	–
CN(C)C(CNS(=O)(=O)c1ccc(Cl)cc1)c1cccnc1 (stereo not drawn)	–	–	–	–
COc1cccc(C2CC(C(F)(F)F)n3nc(C(=O)Nc4c(C)n(C)n(-c5ccccc5)c4=O)cc3N2)c1 (stereo not drawn)	–	–	–	–
CC(=O)c1coc2ccc(OCCN3CCCCC3)cc12	–	91	–	–
COC(=O)N1[C@H](C)C=C[C@]1(Cc1ccccc1)C(=O)O	–	–	–	–
CC(C)(C)C1CCc2onc(C(=O)Nc3cnn(Cc4ccc(F)cc4)c3)c2C1 (stereo not drawn)	–	–	86	–
CC[n+]1c(/C=C2\C=C(C)CC(C)C2)sc2ccccc21 (stereo not drawn)	–	100	–	–
Cc1ccc(-n2c(C)cc(/C=c3/sc4nc5ccccc5n4c3=O)c2C)cc1	–	–	85	–
